Key:
[1] = target: T1, Casein kinase II (Homo sapiens) (UniProt P67870+P68400+P19784); settings: at 1 µM
[2] = target: T1, Casein kinase II (Homo sapiens); settings: at 10 µM
[3] = target: Casein kinase II subunit alpha' (Homo sapiens) (UniProt P19784); settings: at 1 µM
[4] = target: Casein kinase II subunit alpha' (Homo sapiens) (UniProt P19784); settings: at 10 µM
[5] = target: Dual specificity protein kinase CLK2 (Homo sapiens) (UniProt P49760); settings: at 1 µM
[6] = target: Dual specificity protein kinase CLK2 (Homo sapiens) (UniProt P49760); settings: at 10 µM
[7] = target: Dual specificity protein kinase CLK3 (Homo sapiens) (UniProt P49761); settings: at 1 µM
[8] = target: Dual specificity protein kinase CLK3 (Homo sapiens) (UniProt P49761); settings: at 10 µM
[9] = target: Tyrosine-protein kinase CSK (Homo sapiens) (UniProt P41240); settings: at 1 µM
[10] = target: Tyrosine-protein kinase CSK (Homo sapiens) (UniProt P41240); settings: at 10 µM

Dual specificity protein kinase CLK2 (Homo sapiens), sequence (P49760 whole entry, looked up): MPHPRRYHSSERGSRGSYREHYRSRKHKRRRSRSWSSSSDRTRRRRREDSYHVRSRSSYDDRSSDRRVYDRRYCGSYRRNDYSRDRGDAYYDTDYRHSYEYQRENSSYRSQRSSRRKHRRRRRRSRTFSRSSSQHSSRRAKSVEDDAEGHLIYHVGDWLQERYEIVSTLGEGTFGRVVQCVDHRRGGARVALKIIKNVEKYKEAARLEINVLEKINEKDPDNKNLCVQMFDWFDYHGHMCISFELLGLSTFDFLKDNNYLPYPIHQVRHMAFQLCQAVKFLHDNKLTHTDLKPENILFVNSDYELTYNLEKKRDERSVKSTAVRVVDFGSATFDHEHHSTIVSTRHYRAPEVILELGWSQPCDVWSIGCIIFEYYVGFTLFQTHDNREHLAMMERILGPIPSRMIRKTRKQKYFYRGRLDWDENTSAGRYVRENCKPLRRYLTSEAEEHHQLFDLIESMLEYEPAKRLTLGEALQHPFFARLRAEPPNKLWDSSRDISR
T1 sequence (P19784 whole entry, looked up): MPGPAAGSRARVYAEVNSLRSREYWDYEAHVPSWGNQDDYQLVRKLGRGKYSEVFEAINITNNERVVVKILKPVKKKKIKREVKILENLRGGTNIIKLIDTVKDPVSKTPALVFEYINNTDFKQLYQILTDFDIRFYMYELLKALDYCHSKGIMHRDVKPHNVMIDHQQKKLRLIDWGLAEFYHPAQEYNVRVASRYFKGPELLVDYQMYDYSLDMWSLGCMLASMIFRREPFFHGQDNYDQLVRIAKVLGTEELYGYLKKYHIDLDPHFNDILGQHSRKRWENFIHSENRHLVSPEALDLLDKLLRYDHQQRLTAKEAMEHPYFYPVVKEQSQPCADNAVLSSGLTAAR
T1 sequence (P67870 whole entry, looked up): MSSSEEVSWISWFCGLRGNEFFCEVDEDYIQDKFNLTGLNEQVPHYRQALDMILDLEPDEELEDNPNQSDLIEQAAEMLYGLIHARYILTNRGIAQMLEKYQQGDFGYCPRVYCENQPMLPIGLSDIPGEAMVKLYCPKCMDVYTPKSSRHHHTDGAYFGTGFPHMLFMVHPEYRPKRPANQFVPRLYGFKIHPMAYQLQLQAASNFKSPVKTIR
T1 sequence (P68400 whole entry, looked up): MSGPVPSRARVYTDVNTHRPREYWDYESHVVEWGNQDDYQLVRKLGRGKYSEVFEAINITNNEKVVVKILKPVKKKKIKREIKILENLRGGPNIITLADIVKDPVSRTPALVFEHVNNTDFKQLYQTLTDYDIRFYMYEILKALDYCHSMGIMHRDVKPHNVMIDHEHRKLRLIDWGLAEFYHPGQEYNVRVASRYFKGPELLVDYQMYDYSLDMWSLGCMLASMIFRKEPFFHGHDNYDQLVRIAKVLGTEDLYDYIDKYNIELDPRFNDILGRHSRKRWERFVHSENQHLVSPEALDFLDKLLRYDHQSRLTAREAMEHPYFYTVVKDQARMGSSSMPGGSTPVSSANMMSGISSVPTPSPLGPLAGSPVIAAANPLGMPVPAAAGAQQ
Casein kinase II subunit alpha' (Homo sapiens), sequence (P19784 whole entry, looked up): as the sequence (P19784 whole entry, looked up) above
Tyrosine-protein kinase CSK (Homo sapiens), sequence (P41240 2-450 limits assumed): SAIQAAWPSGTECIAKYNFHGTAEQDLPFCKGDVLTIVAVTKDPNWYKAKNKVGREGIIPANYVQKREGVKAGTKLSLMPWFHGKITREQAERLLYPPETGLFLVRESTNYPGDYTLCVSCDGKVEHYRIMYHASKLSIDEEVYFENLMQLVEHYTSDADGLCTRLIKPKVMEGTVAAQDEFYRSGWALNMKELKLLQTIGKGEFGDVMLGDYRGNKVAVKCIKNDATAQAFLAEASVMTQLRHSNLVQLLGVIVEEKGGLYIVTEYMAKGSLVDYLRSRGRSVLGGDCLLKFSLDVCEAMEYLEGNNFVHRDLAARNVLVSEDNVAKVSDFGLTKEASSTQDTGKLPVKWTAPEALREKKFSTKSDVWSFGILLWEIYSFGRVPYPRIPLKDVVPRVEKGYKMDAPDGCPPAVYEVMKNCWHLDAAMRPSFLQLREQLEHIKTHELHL
Dual specificity protein kinase CLK3 (Homo sapiens), sequence (P49761 whole entry, looked up): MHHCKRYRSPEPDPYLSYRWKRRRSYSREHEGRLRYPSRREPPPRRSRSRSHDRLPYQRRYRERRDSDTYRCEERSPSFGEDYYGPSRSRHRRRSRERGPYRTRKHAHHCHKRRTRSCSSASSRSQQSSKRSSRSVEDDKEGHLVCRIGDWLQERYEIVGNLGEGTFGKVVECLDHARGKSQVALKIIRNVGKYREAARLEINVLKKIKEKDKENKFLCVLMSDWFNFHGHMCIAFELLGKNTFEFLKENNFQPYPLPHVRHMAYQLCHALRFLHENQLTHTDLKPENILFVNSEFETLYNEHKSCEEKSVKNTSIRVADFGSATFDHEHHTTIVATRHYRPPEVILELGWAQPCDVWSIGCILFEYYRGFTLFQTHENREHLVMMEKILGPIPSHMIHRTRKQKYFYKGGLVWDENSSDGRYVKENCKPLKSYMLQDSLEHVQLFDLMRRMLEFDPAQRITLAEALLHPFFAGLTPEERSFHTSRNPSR

Work on O=C1NC(=O)c2c1c1c3ccccc3[nH]c1n1cncc21 yielded a residual activity [1] of 60%, a residual activity [2] of 21% and a residual activity [3] of 81%. It also gave a residual activity [4] of 21%, a residual activity [5] of 51% and a residual activity [6] of 46%. The residual activity [7] was 70%, the residual activity [8] was 53% and the residual activity [9] was 97%. For the same molecule, the residual activity [10] was 58%.

With NC(=O)c1cccc(-c2cc(Nc3ccc(OC(F)(F)F)cc3)ncn2)c1 the residual activity [1] was 99%, the residual activity [2] was 97% and the residual activity [7] was 97%.

In the case of O=C1NC(=O)C(c2cn(CCCO)c3ncccc23)=C1c1cnccn1, the residual activity [1] is reported as 76%, the residual activity [2] is reported as 66% and the residual activity [3] is reported as 57%. The residual activity [4] was 52%, the residual activity [5] was 52% and the residual activity [6] was 36%. For the same molecule, the residual activity [7] was 74%, the residual activity [8] was 78% and the residual activity [10] was 97%.

For O=c1cc(N2CCOCC2)oc2c1ccc1ccccc12, the residual activity [1] was 18%, the residual activity [2] was -1% and the residual activity [3] was 56%. The residual activity [4] was 5%, the residual activity [5] was 98% and the residual activity [6] was 45%. For the same molecule, the residual activity [7] was 91% and the residual activity [9] was 103%.

O=C1Cc2c([nH]c3ccc(Br)cc23)-c2ccccc2N1 showed a residual activity [1] of 79%, a residual activity [2] of 55% and a residual activity [4] of 92%. The residual activity [5] was 80%, the residual activity [6] was 56% and the residual activity [7] was 78%. It also gave a residual activity [8] of 67% and a residual activity [10] of 81%.

Nc1ncnc2c1cnn2-c1ccccc1 gave a residual activity [1] of 87%, a residual activity [2] of 36% and a residual activity [4] of 58%. For the same molecule, the residual activity [7] was 87% and the residual activity [8] was 99%.

Cn1c2ccccc2c2c3c(c4c5ccccc5n(CCC#N)c4c21)CNC3=O gave a residual activity [2] of 103%, a residual activity [3] of 129% and a residual activity [4] of 96%. The residual activity [8] was 1%, the residual activity [9] was 107% and the residual activity [10] was 102%.

For COc1ccc(COc2ccc(Cc3cnc(N)nc3N)cc2OC)cc1, the residual activity [3] was 110%, the residual activity [4] was 74% and the residual activity [5] was 108%. The residual activity [6] was 100% and the residual activity [8] was 3%.

Cn1sc(=O)n(Cc2ccccc2)c1=O gave a residual activity [1] of 85%, a residual activity [2] of 90% and a residual activity [7] of 64%. For the same molecule, the residual activity [8] was 74%, the residual activity [9] was 92% and the residual activity [10] was 90%.

O=S(=O)(c1cccc2cnccc12)N1CCCNCC1 was tested, and the residual activity [8] was 81%.

NC(=O)c1ccc(-c2nc(-c3ccc4c(c3)OCCO4)c(-c3ccccn3)[nH]2)cc1 gave a residual activity [1] of 95%, a residual activity [2] of 97% and a residual activity [7] of 81%. For the same molecule, the residual activity [8] was 76%, the residual activity [9] was 119% and the residual activity [10] was 91%.

COc1ccc2c(c1)c(C1=C(c3c[nH]c4ccccc34)C(=O)NC1=O)cn2CCCN(C)C was tested, and the residual activity [2] was 111%, the residual activity [5] was 14% and the residual activity [6] was 2%. For the same molecule, the residual activity [7] was 59% and the residual activity [8] was 45%.

With O=c1c(-c2ccc(F)cc2)c(-c2ccncc2)[nH]n1-c1ccc(Cl)cc1 the residual activity [5] was 122%, the residual activity [6] was 101% and the residual activity [8] was 81%.

With COc1cc2nccc(Oc3ccc(NC(=O)Nc4cc(C)on4)c(Cl)c3)c2cc1OC the residual activity [6] was 99%, the residual activity [7] was 80% and the residual activity [8] was 4%. It also gave a residual activity [9] of 72% and a residual activity [10] of 35%.

O=C(Nc1ccc(Cl)cc1)c1ccccc1NCc1ccncc1 was tested, and the residual activity [5] was 120% and the residual activity [6] was 99%.

Molecule CCN1/C(=C/C(C)=O)Sc2ccc(OC)cc21 has a residual activity [5] of 20%, a residual activity [6] of 6% and a residual activity [7] of 77%. It also gave a residual activity [8] of 40%.

Molecule COc1cc2ncnc(Nc3cccc(Cl)c3)c2cc1OC has a residual activity [3] of 128%, a residual activity [4] of 102% and a residual activity [5] of 110%. It also gave a residual activity [6] of 74%, a residual activity [8] of 84% and a residual activity [9] of 111%. For the same molecule, the residual activity [10] was 80%.

For COc1ccc(-c2cnc3c(-c4ccsc4)cnn3c2)cc1, the residual activity [7] was 80%, the residual activity [8] was 61% and the residual activity [10] was 98%.

For O=C1Nc2ccccc2/C1=C\c1c(Cl)[nH]c2ccccc12, the residual activity [8] was 76% and the residual activity [10] was 99%.

Molecule O=C1Cc2c([nH]c3ccc([N+](=O)[O-])cc23)-c2ccccc2N1 has a residual activity [8] of 82%.

Work on Nc1ncnc2[nH]nc(Nc3ccc(F)cc3)c12 yielded a residual activity [1] of 104%, a residual activity [3] of 104% and a residual activity [4] of 73%. For the same molecule, the residual activity [5] was 109%, the residual activity [6] was 68% and the residual activity [9] was 90%. The residual activity [10] was 65%.

CC(C)(C)n1nc(Cc2cccc3ccccc23)c2c(N)ncnc21 gave a residual activity [3] of 118%, a residual activity [4] of 72% and a residual activity [5] of 94%. The residual activity [6] was 42%, the residual activity [7] was 95% and the residual activity [8] was 32%. For the same molecule, the residual activity [9] was 82% and the residual activity [10] was 20%.

In the case of O=C(NC(NC(=S)Nc1ccc(F)c([N+](=O)[O-])c1)C(Cl)(Cl)Cl)C(c1ccccc1)c1ccccc1 (stereo not given), the residual activity [2] is reported as 85%, the residual activity [7] is reported as 94% and the residual activity [8] is reported as 84%. It also gave a residual activity [9] of 95% and a residual activity [10] of 101%.

Work on CCN(CC)CCNC(=O)c1c(C)[nH]c(/C=C2\C(=O)Nc3ccc(Cl)cc32)c1C yielded a residual activity [4] of 47%, a residual activity [5] of 9% and a residual activity [6] of 1%. For the same molecule, the residual activity [7] was 77% and the residual activity [8] was 4%.

In the case of O=C(c1cc2cc(O)ccc2[nH]1)c1cc2cc(O)ccc2[nH]1, the residual activity [4] is reported as 72%, the residual activity [5] is reported as 32% and the residual activity [6] is reported as 5%. The residual activity [7] was 69% and the residual activity [8] was 4%.

With O=C1NC(=O)C(c2c[nH]c3ccccc23)=C1c1c[nH]c2ccccc12 the residual activity [3] was 118%, the residual activity [5] was 27% and the residual activity [6] was 5%. It also gave a residual activity [7] of 60% and a residual activity [8] of 29%.

Work on c1ccc(-c2cnc(Nc3ccc(OCCN4CCCC4)cc3)s2)cc1 yielded a residual activity [3] of 127%, a residual activity [4] of 81% and a residual activity [6] of 30%.

With Cc1cc(C)c(/C=C2\C(=O)Nc3ccccc32)[nH]1 the residual activity [5] was 49%, the residual activity [6] was 37% and the residual activity [7] was 80%. The residual activity [8] was 11%.

For Nc1nccc(-c2c(-c3ccc(F)cc3)ncn2C2CCNCC2)n1, the residual activity [4] was 60%, the residual activity [5] was 69% and the residual activity [6] was 30%. The residual activity [8] was 68%.

CCCCc1c(-c2ccc(OC)cc2)[nH]c2nccnc12 gave a residual activity [3] of 111%, a residual activity [5] of 78% and a residual activity [7] of 85%. It also gave a residual activity [8] of 73%.

NCCNc1ncc(C(N)=O)c(Nc2cccc(C(F)(F)F)c2)n1 showed a residual activity [7] of 82% and a residual activity [8] of 63%.

O=C(Nc1nc2ccccc2n1CCN1CCOCC1)c1cccc([N+](=O)[O-])c1 was tested, and the residual activity [1] was 86%, the residual activity [5] was 26% and the residual activity [6] was 24%. For the same molecule, the residual activity [7] was 55%, the residual activity [8] was 56% and the residual activity [9] was 103%. For the same molecule, the residual activity [10] was 105%.

Molecule O=C1NC(=O)C(c2cn(CCCn3ccnc3)c3ccccc23)=C1Nc1ccccc1 has a residual activity [5] of 8%, a residual activity [6] of 2% and a residual activity [7] of 55%. It also gave a residual activity [8] of 36%, a residual activity [9] of 107% and a residual activity [10] of 78%.

O=S(=O)(NCCNC/C=C/c1ccc(Br)cc1)c1cccc2cnccc12 gave a residual activity [6] of 68%, a residual activity [7] of 79% and a residual activity [9] of 100%.

CC(C)[C@H](CO)Nc1nc(Nc2cc(N)cc(Cl)c2)c2ncn(C(C)C)c2n1 gave a residual activity [2] of 93%, a residual activity [3] of 120% and a residual activity [4] of 96%. It also gave a residual activity [10] of 73%.

Work on COc1ccc(CNC(=O)Nc2ncc([N+](=O)[O-])s2)cc1 yielded a residual activity [5] of 102%, a residual activity [6] of 105% and a residual activity [9] of 81%. For the same molecule, the residual activity [10] was 74%.

In the case of CC(C)N(CCC(=O)c1ccc2ccccc2c1)Cc1ccccc1, the residual activity [7] is reported as 74%.

N#C/C(=C\c1ccc(O)c(O)c1)C(=O)NCc1ccccc1 gave a residual activity [3] of 129%, a residual activity [4] of 100% and a residual activity [6] of 80%. The residual activity [7] was 82%.

Source: ChEMBL document CHEMBL2218924, “A broad activity screen in support of a chemogenomic map for kinase signalling research and drug discovery” (Biochem J, 2013)
